Source: PubChem BioAssay (National Center for Advancing Translational Sciences (NCATS))
Cycloheximide cs – counter-screen hit for Shiga toxin inhibitors, cycloheximide | cell reporter, cycloheximide protein synthesis inhibition counterscreen | AID 2314 | max response, % | actives 12% (n = 300,000); in the data active means max response mostly above about 13%, no sharp cut-off; inactive means mostly below about 14%; further: read at 38.3 µM for the half of the compounds with a filed dose; 0% is about no effect
LmPK inhibitor – LmPK (Leishmania mexicana) enzyme inhibition. purified LmPK, Kinase-Glo ATP luminescence, 1 h. Potency, µM (highest dose often 57.5 µM), inactives show top-dose activity change, negative = inhibition, hits mostly inhibitors. AID 1721. actives 0.37% (n = 290,000). Q27686; further: potency means the concentration at half of the fitted maximal effect; on the % scale 0 is the no-effect control and ±100 the full control effect
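Pyruvate kinase activity monitored as ATP production (luciferase luminescence). Conditions: 0.1 nM enzyme, 0.5 mM PEP, 0.1 mM ADP, 1 h, RT; normalized against uninhibited and no-enzyme wells.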
Sm TGR block – blocks Schistosoma mansoni thioredoxin glutathione reductase. Potency, µM (titrated, usually from 114 µM), for inactives: top-dose activity change, negative = inhibition, most hits filed as inhibitors. Q962Y6. actives 3% (n = 360,000). AID 485364. purified TGR, DTNB reduction, TNB absorbance 405 nm; further: potency means the concentration at half of the fitted maximal effect; on the % scale 0 is the no-effect control and ±100 the full control effect; nearly all actives have a fitted effect of over 60% in size
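Kinetic colorimetric format: TGR-catalysed, NADPH-driven DTNB reduction monitored via TNB absorbance. Enzyme dispensed at 20 nM; compound exposure 15 min at room temperature before reaction start.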
Giardia FBPA inh – blocks Giardia fructose-bisphosphate aldolase activity. A8B2U2. purified Giardia FBPA. Potency, µM (highest dose often 59.6 µM), inactives show at the top dose activity, negative = inhibition, usual class: inhibitors. actives 0.71% (n = 290,000). AID 2451; further: potency means the concentration at half of the fitted maximal effect; on the % scale 0 is the no-effect control and ±100 the full control effect; nearly all actives have a fitted effect of over 55% in size
Target sequence (A8B2U2 whole entry, looked up): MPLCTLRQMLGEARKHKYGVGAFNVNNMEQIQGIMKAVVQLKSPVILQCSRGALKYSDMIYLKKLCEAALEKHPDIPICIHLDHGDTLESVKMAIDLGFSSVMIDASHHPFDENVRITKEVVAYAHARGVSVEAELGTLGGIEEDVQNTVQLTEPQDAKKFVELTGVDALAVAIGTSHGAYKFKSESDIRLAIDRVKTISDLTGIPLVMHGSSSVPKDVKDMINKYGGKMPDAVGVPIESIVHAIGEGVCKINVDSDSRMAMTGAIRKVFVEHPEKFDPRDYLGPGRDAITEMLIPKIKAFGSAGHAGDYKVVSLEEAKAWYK
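Giardia FBPA (40 nM reagent) was preincubated 10 min at RT with compound (up to 57.5 uM final), then substrate plus GAPDH/TPI/NAD/arsenate coupling system with diaphorase/resazurin was added; resorufin fluorescence (525/598 nm) was read after 20 min.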
TbPYK inhibitor – blocks Trypanosoma brucei pyruvate kinase; Q57TT1; TbPYK enzyme, Kinase-Glo Plus ATP luminescence, 45 min; Potency, µM (top dose mostly 76.8 µM), inactives show top-dose activity, negative = inhibition, hits mostly inhibitors; actives 0.12% (n = 410,000); further: potency means the concentration at half of the fitted maximal effect; on the % scale 0 is the no-effect control and ±100 the full control effect; nearly all actives have a fitted effect of over 50% in size
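Luminescent Kinase-Glo Plus end-point after 45 min room-temperature reaction of T. brucei pyruvate kinase started with 130 uM ADP (final). Buffer TEA 50 mM pH 7.2 with KCl, MgCl2, BSA, Tween-20; titration-based qHTS with fitted concentration-effect curves.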
Shiga inhibitor – inhibitors of Shiga toxin in Vero cells. Vero cells, Shiga toxin protein synthesis inhibition reporter. inhibition, % at 38.7 µM. actives 9.2% (n = 290,000). AID 2315; in the data active means inhibition mostly above about 28%, no sharp cut-off; inactive means mostly below about 43%; further: 0% is about no effect
An asterisk follows results filed as active; ? = inconclusive; / = not tested or not shown; [ ] = remark or other dose. Many of the other results were omitted from the sample, so hits are more common in it than they were. Unless noted, the call rests on the fitted dose curve; in most records, active means well fitted curve in the direction sought with a large enough effect; inconclusive means small, poorly fitted or top-dose-only effect, or another doubt; inactive means no such curve, though single readings can be large; an effect the other way counts as inactive or inconclusive.

SMILES	Cycloheximide cs	LmPK inhibitor	Sm TGR block	Giardia FBPA inh	TbPYK inhibitor	Shiga inhibitor
CCOC(=O)c1sc2nc(-c3cccnc3)ccc2c1N	50*	5%	-3%	-3%	4%	84*
CCOc1ccc(-c2ccc(SCc3ccccn3)nn2)cc1	40*	2%	-2%	2%	3%	59*
COc1cccc2cc(-c3ccccc3)oc12	/	/	/	/	2%	/
CCN1CCCC1CNC(=O)CCc1nnc(CCC2CCCCC2)o1 (stereo unspecified)	-1	1%	/	-3%	-4%	4
Nc1cccn2c(-c3ccc(Cl)cc3)cnc12	47*	-24%	-23%	?	-5%	197*
CCOC(=O)CNC(c1ccccc1)c1cc(Br)ccc1NC(=O)OCC (stereo unspecified)	0	-1%	0%	-2%	2%	-6
CCc1ccc(CNC(=O)Cn2nc(-c3ccc(C)cc3)ccc2=O)cc1	0	8%	-12%	4%	-1%	17
Cc1ccc(S(=O)(=O)c2nc(S(=O)(=O)c3ccc(C)cc3)c(NCc3ccco3)s2)cc1	1	0%	-34%	/	-8%	27
Clc1c(CSc2nc3ccccc3o2)nc2ccccn12	33*	-3%	4%	-6%	1%	54
COC(=O)NC(/C=C/c1ccccc1)[C@]1(C(C)=O)CCCC1=O (stereo partly specified)	/	/	/	-1%[12.9 µM]	/	/
Cc1ccc(S(=O)(=O)CNC(=S)c2cccc(Cl)c2)cc1	-5	2%	3.5µM*	-7%	-4%	-11
C=CCOC(=O)C(=O)/C=C/c1csc2ccccc12	11	9%	28µM*	-30%	-6%	-8
COc1ccc(NC(=O)C2CCN(S(=O)(=O)c3ccc4c(c3)CC(C)N4C(C)=O)CC2)c(OC)c1 (stereo unspecified)	-1	3%	6%	0%	1%	-14
O=C(Nc1nnc(-c2ccc(Cl)cc2)o1)c1ccc(N2C(=O)CCC2=O)cc1	1	1%	3%	23%	-6%	13
Cc1ccc(N(C(=O)COc2ccccc2C)S(=O)(=O)c2ccc(Cl)cc2)cc1	/	/	10%	/	-3%	/
CCC1CCCCN1CCCNC(=O)c1sc2nc(C)cc(C)c2c1-n1cccc1 (stereo unspecified)	/	/	3%	/	0%	/
COc1ccc(C2=NOC(C)(c3nnc(-c4ccccc4)o3)C2)cc1 (stereo unspecified)	/	/	/	/	6%	/
COc1ccc(C(=O)CC(=O)C(=O)Nc2cc(OC)ccc2OC)cc1	-2	-2%	-9%	-25%	0%	3
Cc1ccccc1-c1nnc(SCc2ccccc2)o1	32*	-2%	-1%	0%	3%	84*
O=C(CSc1ccc2nnc(-c3ccccn3)n2n1)NCc1ccc2c(c1)OCO2	-3	0%	-6%	-11%	7%	-2
CC(C)(C)NS(=O)(=O)c1ccc(CCC(=O)NCc2ccco2)cc1	2	4%	35µM*	-1%	-6%	-7
COc1ccc(NC(=O)CSc2ccc(-c3ccco3)nn2)cc1OC	17	5%	45µM*	/	-5%	-5
COc1ccccc1N1C(=O)c2cccnc2C1=O	-2	-3%	56µM*	6%	-2%	-12
O=c1[nH]c(N/N=C/c2ccccc2)nc2ccccc12	43*	-7%	-7%	5%	7%	72*
CCc1ccc(CNC(=O)C(=O)NCC2CCCO2)cc1 (stereo unspecified)	1	0%	-10%	0%	1%	16
SMILES	Cycloheximide cs	LmPK inhibitor	Sm TGR block	Giardia FBPA inh	TbPYK inhibitor	Shiga inhibitor
CCOc1ccc(C(=O)N/N=C(\c2ccccc2)c2ccccn2)cc1	42*	7%	12%	12%	1%	61*
O=C(CSc1nnc(-c2ccncc2)o1)Oc1ccccc1	-2	6%	-18%	-1%	-1%	-9
COc1cccc(-c2nc(-c3ccc(NC(=O)Cc4ccccc4OC)cc3)no2)c1	22*	2%	0%	-15%	5%	43*
C=CCC[C@@H](CCCCC)OC(=O)/C=C/[C@H](O)[C@@H](O)C[C@H](O)CC=C	/	/	/	/	5%	/
COc1ccc(NC2CC(=O)N(c3cccc(C)c3)C2=O)cc1 (stereo unspecified)	-3	5%	35µM*	?	-1%	-9
COc1ccc(C(=O)CSc2nnc(-c3ccoc3C)n2CC2CCCO2)cc1 (stereo unspecified)	-2	6%	45µM*	1%	-6%	-22
Cc1ccc(-c2nnn3c2nc(NC2CCC(C)CC2)c2ccccc23)cc1 (stereo unspecified)	/	/	-12%	/	-7%	/
C/C(=N\NC(=O)c1nc2ccccn2c1C)c1ccco1	27*	-2%	-1%	-6%	1%	62*
Cc1cccc(NC2=C(NC(=O)c3ccccc3)C(=O)c3ccccc3C2=O)c1	14*	3.5µM*	2.2µM*	?	16µM*	30
CCOc1ccc(C(=O)/C=C/c2cn(CN3CCN(C)CC3)c3ccccc23)cc1	31*	1%	0%	-2%	-1%	61*
CCCCOc1nnc(-c2ccc(OCC)cc2)c2ccccc12	/	/	11%	/	2%	/
COc1cccc(C(=O)NC(=S)Nc2ccccc2N2CCCC2)c1	17*	-1%	-10%[57.1 µM]	-12%	?	40
COc1cccc(-c2noc(C3CCCN(C(=O)Cc4ccccc4)C3)n2)c1 (stereo unspecified)	23*	-2%	2%	-1%	4%	24
COC(=O)c1sc2cccc(F)c2c1S(=O)(=O)NCc1ccccc1Cl	/	/	3%	/	-26%	/
COc1ccc(NC(=O)c2csc(Cc3ccccc3)n2)cc1	43*	4%	5%	-4%	-1%	74
COc1ccc(S(=O)(=O)Nc2cccc(-c3ccc(N4CCCCCC4)nn3)c2)cc1OC	35*	4%	5%	/	1%	40*
COc1ccc(NC(=O)N(Cc2cc3cc(C)ccc3[nH]c2=O)CC2CCCO2)cc1 (stereo unspecified)	-2	9%	6%	-2%	-1%	-6
CCN(CC)CCN(C(=O)c1cccc(N2C(=O)CCC2=O)c1)c1nc2cc3c(cc2s1)OCO3	3	6%[11.5 µM]	-30%	-8%	-5%	-7
O=C(Nc1nc(-c2ccccc2)ns1)c1ccc(Cl)cc1	/	/	-6%	/	0%	/
OC[C@H]1NC[C@@H](O)[C@@H](O)[C@H]1O	/	/	/	0%	/	/
COc1ccc(C(CC(=O)Nc2ccc(Br)cn2)N2Cc3ccccc3C2=O)cc1 (stereo unspecified)	/	/	3%	/	-3%	/
CCOC(=O)C1=CN(Cc2ccco2)S(=O)(=O)N(CC)C1c1ccc(C(F)(F)F)cc1 (stereo unspecified)	/	/	/	/	-6%	/
Cc1ccc(S(=O)(=O)N/N=c2\oc3ccccc3cc2C(=O)Nc2cccc(C)c2)cc1	62*	0%	-4%	-11%	/	71*
C[C@H]1CNC(=O)c2c(C(=O)N[C@@H](Cc3c[nH]c4ccccc34)C(=O)OC(C)(C)C)ncn21	/	/	/	/	-1%	/
CCOC(=O)c1ccc(NC(=O)CCCc2nc(-c3cc(OC)c(OC)c(OC)c3)no2)cc1	/	/	-5%	/	-3%	/
Cc1ccc(NC(=O)CSc2nnc(-c3cccnc3)o2)c(C)c1	/	/	3%	/	-6%	/
O=C(CN1CCN(S(=O)(=O)c2ccc(F)cc2)CC1)Nc1ccc(F)cc1F	60*	-1%	9%	9%	-2%	37*
